RORgamma inh – inhibitors of mouse ROR gamma transcriptional activity; 310,000 tested, 5.4% active; Drosophila S2 Gal4-RORgamma UAS-luciferase reporter, 20 h; P51450; Potency, µM (top dose mostly 53.6 µM), hits mostly inhibitors; note: nearly all actives have a fitted effect of over 60% in size
Target sequence (P51450 whole entry, looked up, the tested form may be a part): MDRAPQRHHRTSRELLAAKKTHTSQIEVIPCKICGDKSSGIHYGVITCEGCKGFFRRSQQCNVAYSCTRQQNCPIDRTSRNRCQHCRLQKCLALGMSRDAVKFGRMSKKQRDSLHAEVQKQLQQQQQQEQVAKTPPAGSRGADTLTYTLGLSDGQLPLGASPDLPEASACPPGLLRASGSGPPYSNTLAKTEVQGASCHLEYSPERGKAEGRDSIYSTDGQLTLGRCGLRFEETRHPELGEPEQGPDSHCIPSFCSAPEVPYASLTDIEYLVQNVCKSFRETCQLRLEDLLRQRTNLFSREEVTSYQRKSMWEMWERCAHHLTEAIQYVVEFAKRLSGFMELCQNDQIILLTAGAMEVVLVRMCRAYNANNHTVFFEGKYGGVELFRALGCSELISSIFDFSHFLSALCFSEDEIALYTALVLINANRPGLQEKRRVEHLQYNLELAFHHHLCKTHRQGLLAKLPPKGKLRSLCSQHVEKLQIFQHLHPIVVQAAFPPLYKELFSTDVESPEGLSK
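Stably transfected Drosophila Schneider cells are the test system, with ROR gamma fused to Gal4 and luciferase under UAS control; luminescence is read after 20 hr of 700 uM copper sulfate induction at ambient temperature.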
KinaseGlo FLuc – counter-screen: inhibitors of Kinase-Glo firefly luciferase. Kinase-Glo luciferase, ATP luminescence, 8 min. AID 1379. Potency, µM (top dose mostly 38.3 µM), hits mostly inhibitors. 200,000 tested, 0.28% active. Q27757; note: nearly all actives have a fitted effect of over 60% in size
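Compound is pinned into ATP-containing buffer (10 uM ATP, imidazole pH 7.2, 7 mM MgCl2). Kinase-Glo luciferase reagent is then added. Light output is recorded following an 8-min room-temperature incubation.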
VP16 counter – inhibits Gal4-VP16 luciferase reporter, ROR gamma counter-screen | AID 2546 | 310,000 tested, 3.5% active | Potency, µM (top dose mostly 53.6 µM), hits mostly inhibitors | Drosophila S2 Gal4-VP16 UAS-luciferase, luminescence, 20 h;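 note: Gal4-VP16 expression switched on by copper sulfate through the metallothionein promoter; nearly all actives have a fitted effect of over 50% in size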
Numbers stand for hits; – = inactive; ? = inconclusive; · = no result given; [ ] = dose if it differs, or a comment. Compounds with a hit are over-represented: about 6.4% of the library has one in this group of screens. Calls come from the whole dose curve; as a rule, active = well fitted curve in the direction sought with a large enough effect; inconclusive = small, poorly fitted or top-dose-only effect, or another doubt; inactive = no such curve, though single readings can be large; an effect the other way counts as inactive or inconclusive.

SMILES | RORgamma inh | KinaseGlo FLuc | VP16 counter
CC(C)Sc1nc(SCC(=O)O)c2c3c(sc2n1)COC(C)(C)C3 | – | · | –
O=C(CN1CCN(Cc2ccccc2)CC1)Nc1ccc([N+](=O)[O-])cc1C(=O)Nc1ccccc1F | – | – | ?
CCn1c(/C=C/c2cc[n+](C)cc2)nc2ccccc21 | – | · | –
Cc1nn(-c2ccccc2)c(C)c1/C=N/n1c(-c2ccc(Cl)cc2)n[nH]c1=S | 12.6µM | – | 8.91µM
Cc1cc(=O)[nH]c(N=N/C(=N/Nc2ccc(O)cc2)c2ccccc2)n1 | – | 7.9µM | –
CCOc1cc(C2C(C#N)=C(N)SC(N)=C2C#N)ccc1OCCN1CCOCC1 | ? | – | –
COc1ccc2c(c1)CC/C2=N\OC(=O)c1ccccc1C | 4µM | – | ?
CSCC[C@H](NC(=O)OC(C)(C)C)c1nnc(SCC(N)=O)o1 | – | – | –
Cc1noc(C)c1C(=O)OC(C)C(=O)Nc1ccc(S(=O)(=O)NC(C)C)cc1 (configuration not stated) | – | – | –
Cn1c(N)c(C(=O)COC(=O)CCCOc2ccc(Cl)cc2Cl)c(=O)n(C)c1=O | – | – | –
S=C(Nc1ccc(Oc2ccccc2)cc1)N(CCCN1CCOCC1)Cc1ccccn1 | 14.1µM | – | –
Cc1occc1C(=O)N/N=C/c1ccc2c(c1)OCO2 | 7.94µM | · | ?
S=C1NC2=C(CCC/C2=C\c2ccccc2)C(c2ccccc2)N1 (configuration not stated) | 3.55µM | – | 8.91µM
CCc1ccc(OCC(=O)Nc2ccc(S(=O)(=O)Nc3cc(C)on3)cc2)c(Br)c1 | ? | · | –
COc1ccccc1NC(=S)NC(=O)CCc1ccccc1 | 13µM | · | 10µM
CN(C)NC(=S)Nc1cccc(Cl)c1 | 2.2µM | · | 7.1µM
CCn1c(=N)n(CC(=O)C23CC4CC(CC(C4)C2)C3)c2ccccc21 | 4µM | – | 8.9µM
O=C1CC(c2ccsc2)Sc2ccccc2N1 (configuration not stated) | – | · | –
NCCCC(N)CC(=O)NCC1NC(=O)C(CO)NC(=O)C(N)CNC(=O)C(C2CCN=C(N)N2)NC(=O)/C(=C/NC(N)=O)NC1=O (configuration not stated) | – | · | –
CC(C)=CCC/C(C)=C/CC/C(C)=C/CC/C(C)=C/CC1=C(C)C(=O)c2ccccc2C1=O | – | · | –
S=C(Nc1ccccc1)Nc1nc2ccccc2n1CCOc1ccccc1 | 1.1µM | – | 7.1µM
O=C(NC1CCCCC1)N(Cc1ccc(F)cc1)Cc1nc2ccccc2c(=O)[nH]1 | – | – | –
CN(C)S(=O)(=O)c1ccc(C(=O)NCc2ccc3[nH]c4c(c3c2)CCCC4)cc1 | ? | – | –
Cc1cc(NC2CCCC2)n2ncc(-c3ccccc3)c2n1 | 7.1µM | · | 8.9µM
O=C1c2ccc3c4c(ccc(c24)C(=O)N1CCCCO)C(=O)N(CCCCO)C3=O | 8.9µM | – | –[10 µM]
SMILES | RORgamma inh | KinaseGlo FLuc | VP16 counter
CCOc1ccc(S(=O)(=O)Nc2ccccc2C(=O)N/N=C/c2c(OC)ccc3ccccc23)cc1 | 6.3µM | – | 5.6µM
C/C(=N\NC(=S)NC(C)C)c1ccc2c(c1)OCCO2 | 2µM | – | 4.47µM
CCc1ccc(-c2cc3c(=O)n(CC(=O)NCCN4CCCCC4C)nc(C)n3n2)cc1 (configuration not stated) | – | · | –
O=C(Nc1ccccc1)Nc1ccno1 | – | · | –
Cc1ccc(NC(=O)c2ncc(Cl)c(Cl)c2Cl)cc1C | – | – | ?
Cc1cccc(NNC(=S)Nc2c(C)cccc2C)c1 | 4µM | · | 3.2µM
S=C(NCc1ccccc1)N1CCn2cccc2C1c1cccnc1 (configuration not stated) | – | – | –
CC(C)(C)C1CCC2(CC1)C(Nc1cccc(C(F)(F)F)c1)=NC(=S)N2CC#N (configuration not stated) | 18µM | – | 13µM
CCOC(=O)C1(CCCc2ccccc2)CCN(Cc2ccn[nH]2)CC1 | – | · | –
Oc1cccc(NC(=S)Nc2ccc(SC(F)F)cc2)c1 | – | – | –
CCCCOc1ccc(C2CCC(C(C)=O)C(C)C2)cc1 (configuration not stated) | – | · | –
O=C(O)c1ccc(-c2ccccc2)[nH]c1=O | – | · | –
O=C(NNC(=O)c1cccnc1SCc1cccc([N+](=O)[O-])c1)c1ccc(F)cc1 | ? | – | ?
Cc1cccc(C)c1NC(=S)N(CCCN1CCOCC1)Cc1cccnc1 | – | – | –[10 µM]
Cc1nc(N=Nc2ccc(O)cc2)n[nH]1 | – | · | –
Cc1cccc(NC(=O)c2ccc3nccnc3c2)c1C | – | · | –
Fc1ccc(/C=N/n2c(-c3cccs3)n[nH]c2=S)cc1 | 2µM | – | 3.98µM
CCN(Cc1ccncc1)C(=O)c1ccccc1NS(=O)(=O)c1ccc(F)cc1 | – | · | –
CC(C)(C)c1cc(CCC(=O)NNC(=O)c2ccco2)cc(C(C)(C)C)c1O | – | – | –
CCOCCCNC(=S)Nc1cc(OCC)c(NC(=O)c2ccco2)cc1OCC | 7.9µM | – | –
CC(=O)Nc1ccc(NC(=O)CSc2nnc(C)n2-c2ccccc2)cc1 | – | · | –
Cc1ccc(C(C)c2c(C)c([N+](=O)[O-])cc(C)c2[N+](=O)[O-])cn1 (configuration not stated) | – | · | –
O=C(NCCN1CCOCC1)C1(C(F)(F)F)C/C(=C/CCO)CCCO1 (configuration not stated) | – | · | –
Nc1cc(N)cc(C(=O)OCC(=O)Nc2cc(S(=O)(=O)N3CCCCC3)ccc2Cl)c1 | – | – | –
O=C(OCCN1CCN(C2=NS(=O)(=O)c3ccccc32)CC1)c1cccc(Br)c1 | – | · | –
SMILES | RORgamma inh | KinaseGlo FLuc | VP16 counter
CCSC[C@H](NC(=O)[C@H](C)NC(=O)[C@@H](N)Cc1ccc(O)cc1)C(=O)N[C@@H](CC(=O)O)C(=O)N[C@H](C(=O)N[C@@H](C)C(=O)N[C@H](C(=O)N[C@@H](CSCC)C(=O)N[C@H](C(=O)N[C@H](C(=O)N[C@@H](Cc1cnc[nH]1)C(=O)N[C@@H](CCCNC(=N)N)C(=O)N[C@@H](CC(C)C)C(=O)N[C@@H](C)C(=O)NCC(=O)N[C@@H](CC(C)C)C(=O)N[C@@H](CC(C)C)C(=O)N[C@@H](CO)C(=O)N[C@@H](CCCNC(=N)N)C(=O)N[C@@H](CO)C(=O)NCC(=O)NCC(=O)N[C@H](C(=O)N[C@H](C(=O)N[C@@H](CCCCN)C(=O)N[C@@H](CC(N)=O)C(=O)N[C@@H](CC(N)=O)C(=O)N[C@@H](Cc1ccccc1)C(=O)N[C@H](C(=O)N1CCC[C@H]1C(=O)N[C@H](C(=O)N[C@@H](CC(N)=O)C(=O)N[C@H](C(=O)NCC(=O)N[C@@H](CO)C(=O)N[C@@H](CCCCN)C(=O)N[C@@H](C)C(=O)N[C@@H](Cc1ccccc1)C(N)=O)C(C)C)[C@@H](C)O)C(C)C)C(C)C)C(C)C)[C@@H](C)O)C(C)C)[C@@H](C)O)[C@@H](C)O | – | · | –
CC1CN(c2ccc(NC(=O)c3ccco3)cc2C(=O)O)CC(C)O1 (configuration not stated) | – | · | –
CO[C@@H]1c2cc(F)ccc2/C(=C\CCOC(=O)C/C=C/c2ccccc2)[C@H]1C | – | – | –
Nc1c(-c2ccc(Cl)cc2)cnc2ncnn12 | – | – | –
COC(=O)CNc1nc(C2CC2)nc2c1nnn2Cc1ccccc1Cl | – | – | –
CNC(=S)NCc1ccc(OC)cc1 | – | – | –
CC1CC(C)CN(CCCNS(=O)(=O)c2cc(Br)cc3c2N(C(=O)C2CC2)CC3)C1 (configuration not stated) | – | · | –
CC(C)(C)c1ccc(C(=O)CC(Sc2ccc(Cl)cc2)C(=O)O)cc1 (configuration not stated) | 1.6µM | – | 6.3µM
COc1cc(OC)cc(C(=O)Nc2nc3ccccc3[nH]2)c1 | 3.2µM | – | 5.6µM
CC(C)c1ccccc1NC(=S)NC1CCN(Cc2ccccc2)CC1 | 14µM | – | 16µM
CCOC(=O)N1CCN(C(=O)c2ccccc2NC(=O)COc2ccccc2)CC1 | – | · | –
COc1ccc(C2=N[C@H](c3ccccc3)CO2)cc1 | 16µM | – | –
COC(=O)CNC(=O)C1CCN(S(=O)(=O)c2cccc3nsnc23)CC1 | – | · | –
O=C(NC(=S)Nc1ccc(Br)c(Cl)c1)C1CC1 | 4.5µM | · | 7.9µM
O=C(c1cnccn1)N1CCC[C@@]2(CCN(C(c3ccccc3)c3ccccc3)C2)C1 | – | – | –
COc1ccc(Sc2nnc(Cc3ccccc3)c3ccccc23)cc1 | – | – | –
COc1cc(C2NC(=O)C(C#N)=C(S)N2c2ccccc2)ccc1OC(C)C (configuration not stated) | 10µM | – | ?
Cc1cccc(N(C(=O)CNC(=O)c2ccco2)C(C(=O)NC2CCCCC2)c2cccnc2)c1 (configuration not stated) | – | · | –

Bioassay records: PubChem, National Center for Advancing Translational Sciences (NCATS)
